# The supplement of paper PMC7411054
# Where a name gives a salt, the structure may show the parent alone.
# Tests used:
# Experiment in all cases: lowest phenotypically active concentration; higher = less potent
# Settings in all cases: treatment time: 24 h
# HepG2-TP53BP1-CLTA = tested on: HepG2-TP53BP1-CLTA
# Summary of the method: (§1)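 After 24 h at 0.3, 1, 3 or 9 µM, with four wells per treatment, fifteen gene-edited A549, HepG2 and WPMY1 reporter lines carrying BFP, GFP and RFP/FusionRed were imaged live. Each well's live-cell features were expressed relative to solvent control wells. Deviation required ≥3 of 4 wells past the 95th percentile of control Euclidean distances, and reproducibility a median replicate Pearson correlation over the 95th percentile of non-replicates. Phenotypic activity rested on both.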
# A549-TP53BP1-CLTA = tested on: A549-TP53BP1-CLTA
# Summary of the method: as §1
# HepG2-ACTB-RAB5A = tested on: HepG2-ACTB-RAB5A
# Summary of the method: as §1
# HepG2-CANX-COX4 = tested on: HepG2-CANX-COX4
# Summary of the method: as §1
# HepG2-GM130-SQSTM1 = tested on: HepG2-GM130-SQSTM1
# Summary of the method: as §1
# HepG2-TUBA1B-RELA = tested on: HepG2-TUBA1B-RELA
# Summary of the method: as §1
# WPMY1-TP53BP1-CLTA = tested on: WPMY1-TP53BP1-CLTA
# Summary of the method: as §1
# WPMY1-TUBA1B-RELA = tested on: WPMY1-TUBA1B-RELA
# Summary of the method: as §1
# A549-TUBA1B-RELA = tested on: A549-TUBA1B-RELA
# Summary of the method: as §1
structure (smiles),measurement,setting,value
CCOC(=O)c1c2c3c(cccc3[nH]c1=O)C(=O)c1ccccc1-2,lowest phenotypically active concentration,HepG2-TP53BP1-CLTA,≤ 0.3 µM
CCC(C)(C)C(=O)O[C@H]1C[C@@H](C)C=C2C=C[C@H](C)[C@H](CC[C@@H]3C[C@@H](O)CC(=O)O3)[C@H]21 [Simvastatin],lowest phenotypically active concentration,A549-TP53BP1-CLTA,9 µM
same,lowest phenotypically active concentration,HepG2-ACTB-RAB5A,1 µM
same,lowest phenotypically active concentration,HepG2-CANX-COX4,1 µM
same,lowest phenotypically active concentration,HepG2-GM130-SQSTM1,1 µM
same,lowest phenotypically active concentration,HepG2-TP53BP1-CLTA,3 µM
same,lowest phenotypically active concentration,HepG2-TUBA1B-RELA,1 µM
same,lowest phenotypically active concentration,WPMY1-TP53BP1-CLTA,3 µM
same,lowest phenotypically active concentration,WPMY1-TUBA1B-RELA,3 µM
O=S(=O)(c1cccc2cnccc12)N1CCNCC1,lowest phenotypically active concentration,A549-TP53BP1-CLTA,9 µM
same,lowest phenotypically active concentration,A549-TUBA1B-RELA,9 µM
same,lowest phenotypically active concentration,HepG2-ACTB-RAB5A,9 µM
same,lowest phenotypically active concentration,HepG2-CANX-COX4,3 µM
same,lowest phenotypically active concentration,HepG2-GM130-SQSTM1,3 µM
same,lowest phenotypically active concentration,HepG2-TP53BP1-CLTA,9 µM
same,lowest phenotypically active concentration,HepG2-TUBA1B-RELA,3 µM
same,lowest phenotypically active concentration,WPMY1-TP53BP1-CLTA,9 µM
same,lowest phenotypically active concentration,WPMY1-TUBA1B-RELA,3 µM
O=C(/C=C/c1ccc2ccccc2n1)c1ccncc1,lowest phenotypically active concentration,A549-TUBA1B-RELA,9 µM
same,lowest phenotypically active concentration,HepG2-ACTB-RAB5A,3 µM
same,lowest phenotypically active concentration,HepG2-GM130-SQSTM1,9 µM
same,lowest phenotypically active concentration,HepG2-TUBA1B-RELA,9 µM
same,lowest phenotypically active concentration,WPMY1-TP53BP1-CLTA,9 µM
same,lowest phenotypically active concentration,WPMY1-TUBA1B-RELA,9 µM
CNC(=O)c1cc(Oc2ccc(NC(=O)Nc3ccc(Cl)c(C(F)(F)F)c3)c(F)c2)ccn1 [regorafenib],lowest phenotypically active concentration,A549-TP53BP1-CLTA,9 µM
same,lowest phenotypically active concentration,HepG2-ACTB-RAB5A,3 µM
same,lowest phenotypically active concentration,HepG2-CANX-COX4,3 µM
same,lowest phenotypically active concentration,HepG2-GM130-SQSTM1,≤ 0.3 µM
same,lowest phenotypically active concentration,HepG2-TP53BP1-CLTA,≤ 0.3 µM
same,lowest phenotypically active concentration,HepG2-TUBA1B-RELA,≤ 0.3 µM
same,lowest phenotypically active concentration,WPMY1-TP53BP1-CLTA,9 µM
CCC(=O)N1CCOc2c(cc(-c3ccc(OC)c(OC)c3)cc2OC[C@H]2CCCN(C)C2)C1,lowest phenotypically active concentration,A549-TUBA1B-RELA,9 µM
same,lowest phenotypically active concentration,HepG2-ACTB-RAB5A,9 µM
same,lowest phenotypically active concentration,HepG2-CANX-COX4,9 µM
same,lowest phenotypically active concentration,HepG2-TUBA1B-RELA,9 µM
Cn1cc(-c2cnc3ccc4ccc(CS(=O)(=O)NCc5ccccn5)cc4c(=O)c3c2)cn1,lowest phenotypically active concentration,A549-TUBA1B-RELA,9 µM
CNCC[C@H](Oc1cccc2ccccc12)c1cccs1 [duloxetine],lowest phenotypically active concentration,A549-TUBA1B-RELA,9 µM
O=C(CCCCCCC(=O)Nc1ccc([C@H]2O[C@@H](CSc3nc(-c4ccccc4)c(-c4ccccc4)o3)C[C@@H](c3ccc(CO)cc3)O2)cc1)NO [Tubacin],lowest phenotypically active concentration,WPMY1-TP53BP1-CLTA,9 µM
same,lowest phenotypically active concentration,WPMY1-TUBA1B-RELA,9 µM
Cc1ccc(S(=O)(=O)c2ccc([N+](=O)[O-])o2)cc1,lowest phenotypically active concentration,HepG2-ACTB-RAB5A,9 µM
same,lowest phenotypically active concentration,HepG2-GM130-SQSTM1,9 µM
same,lowest phenotypically active concentration,HepG2-TUBA1B-RELA,3 µM
same,lowest phenotypically active concentration,WPMY1-TP53BP1-CLTA,3 µM
same,lowest phenotypically active concentration,WPMY1-TUBA1B-RELA,9 µM
CC(C)c1nc(CN(C)C(=O)N[C@H](C(=O)N[C@@H](Cc2ccccc2)C[C@H](O)[C@H](Cc2ccccc2)NC(=O)OCc2cncs2)C(C)C)cs1 [ritonavir],lowest phenotypically active concentration,HepG2-GM130-SQSTM1,9 µM
CC1(CN2CCC(n3c(=O)[nH]c4ccccc43)CC2)OCc2ccccc2-n2cccc21 (configuration not stated),lowest phenotypically active concentration,A549-TUBA1B-RELA,9 µM
O=c1cc(-c2ccccc2)oc2cc(O)cc(O)c12 [Chrysin],lowest phenotypically active concentration,WPMY1-TP53BP1-CLTA,9 µM
COc1cc2c(cc1OC)-c1c/c(=N/c3c(C)cc(C)cc3C)n(C)c(=O)n1CC2 [Trequinsin hydrochloride],lowest phenotypically active concentration,HepG2-ACTB-RAB5A,9 µM
same,lowest phenotypically active concentration,HepG2-CANX-COX4,9 µM
same,lowest phenotypically active concentration,WPMY1-TP53BP1-CLTA,9 µM
same,lowest phenotypically active concentration,WPMY1-TUBA1B-RELA,9 µM
CCc1nc(-c2cccc(C)c2)c(-c2ccnc(NC(=O)c3ccccc3)c2)s1,lowest phenotypically active concentration,HepG2-ACTB-RAB5A,9 µM
same,lowest phenotypically active concentration,HepG2-CANX-COX4,1 µM
same,lowest phenotypically active concentration,HepG2-GM130-SQSTM1,1 µM
same,lowest phenotypically active concentration,HepG2-TP53BP1-CLTA,3 µM
same,lowest phenotypically active concentration,HepG2-TUBA1B-RELA,1 µM
same,lowest phenotypically active concentration,WPMY1-TUBA1B-RELA,9 µM
